Pf Dd2 growth – qHTS Primary assay for Inhibitors of Plasmodium falciparum Dd2 growth in vitro. P. falciparum Dd2 growth, SYBR Green, 72 h. 120,000 tested, 4.3% active. Potency, µM (titrated, usually from 28.9 µM), without a hit: at the highest dose activity, negative = inhibition, most hits filed as inhibitors. AID 1347417, 2020; active = well fitted inhibition curve with a large enough effect;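 note: plate controls were DMSO vehicle for no effect and reference drug for full effect; nearly all actives have a fitted effect of over 65% in size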
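Infected erythrocytes (Dd2, 0.3% parasitemia, 2.5% hematocrit final) are added to compound in RPMI-1640/Albumax II medium, grown 72 h at 37C in low oxygen, then lysed with saponin/Triton-X containing SYBR Green and read by fluorescence.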
The depositor's hits bear a star; i = inactive; [ ] = another dose, or the depositor's remark. This is one part of a sample in which hits are shown more often than they occur. Potency is the fitted concentration of half-maximal effect.

SMILES	Pf Dd2 growth
Cc1ccc(CNS(=O)(=O)c2ccc3c(c2)CN(C(=O)c2cccnc2)CC3)o1	-6%
COc1ccc(-c2nc(C(C)C)nc3c2CN([S+](=O)([O-])c2cccc(C(F)(F)F)c2)CC3)cc1	i
CC(C)(C)C(=O)N1CCN(c2nc3ncccc3o2)CC1	-11%[44.1 µM]
CCOc1ccccc1NC(=O)c1c(NC(=O)COc2ccc(Cl)cc2)sc2c1CCCCC2	i
O=C1CC(C(=O)O)C2(CCN(C(=O)c3ccc4c(c3)OCO4)CC2)N1 (stereo not drawn)	5%
N#Cc1cccc(CN2C3CCC2CN(C(=O)c2ccncc2)C3)c1	15%[44.1 µM]
COc1ccc2[nH]c3c(c2c1)CCNC31CCN(S(=O)(=O)c2cccnc2)CC1	-13%
COc1ccc2nc(CO[C@H]3CN(Cc4cn(C)c5ccccc45)C[C@H]3F)[nH]c2c1	-30%[44.1 µM]
COc1ccc(NC(=O)Cn2cccc2-c2nc(-c3ccc(F)cc3)no2)cc1Cl	11µM*
COCCn1ncc(N2CCCC(CC(=O)NCCN3CCOCC3)C2)cc1=O (stereo not drawn)	31%
O=C(CC1CCCN(c2cnn(CC3CC3)c(=O)c2)C1)NCCN1CCOCC1 (stereo not drawn)	27%
Cc1ccc(C(=O)N2[C@@H]3CC[C@H]2CC(NC(=O)c2cnc(C)cn2)C3)c(C)c1 (stereo partly drawn)	2%
Cc1ccc(Cn2cc(-c3ccncc3)cc2C(=O)O)cc1	i
Cc1nn(CCC#N)c(C)c1[C@@H]1C=C[C@@H](NC(=O)NC(C)C)C1	-6%[44.1 µM]
COCC(=O)N1CC[C@@H](CC(=O)O)[C@@H](CC2=NCCc3ccc(C)cc32)C1	1%[44.1 µM]
CCOC(=O)c1[nH]c(C)c(CCC(=O)N2CCN(c3cccc(C)c3C)CC2)c1C	0.35µM*
Cc1ccccc1NC(=O)N(C)CC1CCOCC1	-6%
COc1ccc(C(=O)NC(C(=O)N2CCCC2)C2CCN(C(=O)c3ccc(Cl)cc3)CC2)cc1 (stereo not drawn)	i
COC1C(=O)N(c2cccc(F)c2)C12CCN(C(=O)CC1CCN(C(C)=O)CC1)CC2 (stereo not drawn)	-7%
CCOC(=O)C1=C(CN(CC)Cc2ccccc2)NC(=O)NC1c1ccc(OC)cc1 (stereo not drawn)	i
O=C1[C@H]2CN(Cc3ccc(F)cc3Cl)C[C@H]2C(=O)N1Cc1ccc2c(c1)OCO2	-2%
O=C(CCNc1c(-c2ccc(F)cc2)nc2cnccn12)NC1CCCC1	20%
Cc1ccc2nc(Cl)c3cc(C(=O)NCCCN(C)Cc4ccccc4)sc3c2c1	7.9µM*
COc1cc(-c2onc(C)c2C(=O)NCC2CCCO2)cc(OC)c1OC (stereo not drawn)	-8%
O=C(O)C1(O)CCN(c2ncc(F)c(N3CCOCC3)n2)CC1	-22%
SMILES	Pf Dd2 growth
CC(C)(C)NC(=O)N1C[C@@H](Oc2cccnc2)C[C@H]1C(=O)N1CCOCC1	32%
O=C(Nc1nc2ccc(F)cc2s1)c1nc(S(=O)(=O)Cc2ccccc2F)ncc1Cl	77%
COc1cccc(NC(=O)Cn2c(C)cc3nc4n(c(=O)c32)CCC4)c1	i
CCOc1ccc(CN2C(=O)c3ccccc3Sc3ccc(C(=O)NCc4ccc5c(c4)OCO5)cc32)cc1	10µM*
CN(C)C[C@@H]1CN(C)C[C@H]1NC(=O)c1ccccc1OC(F)(F)F	-7%
CCc1ccc(NS(=O)(=O)c2ccc3[nH]c4c(c3c2)CCCCCC4)cc1	14%
O=C1CCN(Cc2ccncc2F)CCCC(c2nc(-c3cccnc3)no2)CCN1 (stereo not drawn)	i
CCOc1ccc(C(=O)N2CCC3(CC2)CC(O)CCO3)cc1 (stereo not drawn)	-8%
COc1ccc(C2=CC(c3cc(Br)ccc3F)n3c(nc4ccccc43)N2)cc1 (stereo not drawn)	-23%
CC(C)Cn1nc2n(c1=O)CCN(S(=O)(=O)c1ccc(C(C)(C)C)cc1)CC2	11µM*
CCC(CC)NC(=O)CCC1CCN(C(=O)c2ccccc2Cl)CC1	-13%
CC(C)(C)C(Cn1ccnc1)NC(=O)c1cc(COc2ccc3c(c2)CCCC3)on1 (stereo not drawn)	8.9µM*
CCOCCOC1CCN(C(=O)CCc2ccccc2)CC1	64%
COCCOc1cc(C)c2c(c1C)C[C@H](C(C)C(=O)N1CCOCC1)CC2 (stereo partly drawn)	-3%[44.1 µM]
CS(=O)(=O)N1CCC(C2CCN(Cc3ccncc3)C2)CC1 (stereo not drawn)	-2%
Cc1cc(-c2cc3c(cn2)CN(CC2CCOCC2)CCN3)ccn1	-1%[44.1 µM]
COc1ccc(NC(=O)c2cc3c(n2C)CCN(Cc2ccc(F)cc2)C3)cc1	2.5µM*
NCCc1ccc(CN2CCC(Oc3ncccn3)CC2)cc1	-8%
O=C(c1ccc(F)cc1F)N1CCN(c2cc(-c3cccs3)[nH]n2)CC1	i
CCCNC(=O)C1COC2(CCN(C(=O)C3CCC3)CC2)N1C(=O)c1ccc(OC)cc1 (stereo not drawn)	-16%
CN1C(=O)C(CC(=O)N2CCCC2)Sc2ncccc21 (stereo not drawn)	i
CN1CC(=O)N(c2ccc(Cl)cc2)Cc2c1ncnc2N1CCC(c2ccccc2)CC1	-10%
O=C(Nc1cc(Cl)ccc1Cl)c1cc2nc(-c3ccc4c(c3)OCO4)cc(C(F)(F)F)n2n1	38%
CC(C)(C)OC(=O)N1CCC(c2c(C(=O)NC3CCN(Cc4ccccc4)CC3)cnn2-c2ccc(F)cc2F)CC1	11µM*
CN(CC1CCOC1)C(=O)Nc1ccc(C(F)(F)F)cc1 (stereo not drawn)	i[5.79 µM]
SMILES	Pf Dd2 growth
COc1nc(C)c(C(=O)N2CCn3nc(CO)cc3C2)s1	-13%
COCCc1noc(CN(C)c2cc(C3CC(O)C3)nc(C)n2)n1 (stereo not drawn)	5%
CCn1cc(S(=O)(=O)NCCc2ncc(C)n2Cc2ccc(F)cc2)cn1	6.3µM*
Cc1cc(C)n(CCCNC(=O)c2cc(COc3ccc4sc(C)nc4c3)on2)n1	-11%
CCCn1c(C)cnc1CCNS(=O)(=O)CCC	i
COc1ccc(S(=O)(=O)N2CCc3c(C(=O)NCc4cccc(F)c4)cccc32)cc1	i
COC(=O)CNC(=O)N1CCCN(S(C)(=O)=O)C(c2ccccc2)CC(=O)NCC1 (stereo not drawn)	0%
COc1ccc(C2=NOC3(CCN(Cc4cccnc4)C3)C2)cc1 (stereo not drawn)	i
COCCOC1CCN(C(=O)Cc2cccs2)CC1	30%
CCn1nc(C)c(CNC(=O)C2CCN(C(=O)N3CC4CC(C3)[C@H]3CCCC(=O)N3C4)CC2)c1C (stereo partly drawn)	-1%
COCC1CN(C(C)=O)CC12CCN(C(=O)c1ccc(F)cc1F)CC2 (stereo not drawn)	26%
COc1ccc(OC)c(NC(=O)CSc2ccc(-c3cccs3)nn2)c1	57%[5.79 µM]
COc1ccc(OC)c(NC(=O)c2c(NCc3cccs3)sc3c2CCCCC3)c1	8.9µM*
O=C(NCC1CC1)c1cccc(OC2CN(Cc3ccc(F)cc3Cl)C2)c1	11µM*
CN(C)C(=O)N1CCC2(CC1)CN(C(=O)c1cccc3[nH]ccc13)Cc1ccccc1O2	-28%
CCNC(=O)N1Cc2[nH]cnc2C[C@H]1c1nc(-c2ccc(OC(F)(F)F)cc2)no1	i
Cc1nc(-c2ccc(F)cc2)n(CC(=O)Nc2cc(C(F)(F)F)ccc2Cl)c(=O)c1CCO	11µM*
